The list is not random: actives were taken first. Their share in the collection is about 2.8%.
Akt phos inh – inhibitors of Akt phosphorylation; activity change, % for hits at 50 µM; Neuro2A IGF-stimulated pAkt S473 HTRF, 20 min; active compounds read low; hit rate 0.32% among 360,000; in the data active = activity change below about -80%; inconclusive = mostly about -51% to -80%; note: % is set by controls: 0 for no effect and ±100 for the full control effect
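Neuro2A cells (4,500/well, DMEM with 0.5% FBS) were treated with compound at a single 50 µM final concentration, stimulated with 6 nM IGF for 20 min at 37 °C, and lysed. Phospho-Akt Ser473 was read by HTRF as 665/615 ratio ×10^4.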
D3 ag – agonists of human D3 dopamine receptor | AID 652048 | max activation, % | hit rate 0.58% among 410,000 | D3R DiscoveRx beta-arrestin cells, luminescence, 90 min | P35462; in the data active = max activation above about 30%; note: 0% is about no effect
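Agonist mode: compounds and dopamine controls were applied to plated cells for 90 min at 37 degrees C after an overnight attachment at 1500 cells/well. Luminescent read-out followed 30 - 60 minutes at room temperature with DiscoveRx detection reagent.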
D3 antag – D3 dopamine receptor (human) antagonism. P35462. D3R cells, DiscoveRx beta-arrestin luminescence, antagonist mode; active compounds read low. max response, negative = inhibition, %. hit rate 2.5% among 360,000. AID 652054; in the data active = max response below about -50%; inconclusive = no clear call, values can overlap the other calls; note: % is set by controls: 0 for no effect and ±100 for the full control effect
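Cells plated overnight at 1500 cells/well, then exposed to library compounds with dopamine controls for 90 minutes at 37 degrees C. DiscoveRx reagent added for 30–60 minutes at room temperature; luminescence read, quantitative HTS format.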
RGS4 inhibitor – blocks human RGS4-accelerated GTP hydrolysis. P49798. Transcreener GDP fluorescence polarization, RGS4-accelerated GTP hydrolysis. Potency, µM (highest dose often 114 µM), without a hit: at the top dose activity change, negative = inhibition, actives largely listed as inhibitors. hit rate 0.039% among 390,000. AID 504845; active = well fitted inhibition curve with a large enough effect; inconclusive = small, poorly fitted or top-dose-only effect; inactive = no such curve, though single readings can be large or run the other way; note: potency is the fitted concentration of half-maximal effect; % is set by controls: 0 for no effect and ±100 for the full control effect; nearly all actives have a fitted effect of over 75% in size
Target sequence (P49798 whole entry, looked up): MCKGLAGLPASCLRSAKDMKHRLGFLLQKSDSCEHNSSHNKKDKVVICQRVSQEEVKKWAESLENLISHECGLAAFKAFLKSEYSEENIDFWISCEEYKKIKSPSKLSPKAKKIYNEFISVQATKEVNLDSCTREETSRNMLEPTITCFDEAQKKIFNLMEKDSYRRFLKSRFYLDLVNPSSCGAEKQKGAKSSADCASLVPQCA
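MLSMR compounds (23 nl, pin-transferred) preincubated 10 min at room temperature with a 500nM (2x) first reagent, then RGS4 at 900nM (2x) plus Transcreener GDP mix added; fluorescence polarization (620/688 nm) read before and after 90 min at 30 °C.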
LDHA inh – blocks human lactate dehydrogenase A | activity change, % (values are at about 110 or 230 µM) | hit rate 0.15% among 480,000 | purified LDHA, NADH/diaphorase-resazurin fluorescence; active compounds read low | P00338; in the data active = activity change below about -30%; inconclusive = mostly about -25% to -30%;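 note: plate controls were DMSO wells for no effect and wells without enzyme for full effect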
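Resorufin fluorescence (ex540/em590), read at 0 and 20 min after diaphorase/resazurin addition, reports the NADH left after a 5 min room-temperature reaction of 2 nM human LDH5 with 0.06 mM NADH and 0.2 mM pyruvate.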
PI4K2A inh – blocks human PI4K2A kinase activity | purified PI4K2A, ADP-Glo luminescence, 1 h; active compounds read low | activity change, negative = inhibition, % at 76.9 µM | hit rate 0.13% among 420,000 | AID 1346378; in the data active = activity change below about -50%; inconclusive = mostly about -30% to -49%;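 note: -100% = wells without enzyme as full effect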
Target sequence (Q9BTU6 whole entry, looked up): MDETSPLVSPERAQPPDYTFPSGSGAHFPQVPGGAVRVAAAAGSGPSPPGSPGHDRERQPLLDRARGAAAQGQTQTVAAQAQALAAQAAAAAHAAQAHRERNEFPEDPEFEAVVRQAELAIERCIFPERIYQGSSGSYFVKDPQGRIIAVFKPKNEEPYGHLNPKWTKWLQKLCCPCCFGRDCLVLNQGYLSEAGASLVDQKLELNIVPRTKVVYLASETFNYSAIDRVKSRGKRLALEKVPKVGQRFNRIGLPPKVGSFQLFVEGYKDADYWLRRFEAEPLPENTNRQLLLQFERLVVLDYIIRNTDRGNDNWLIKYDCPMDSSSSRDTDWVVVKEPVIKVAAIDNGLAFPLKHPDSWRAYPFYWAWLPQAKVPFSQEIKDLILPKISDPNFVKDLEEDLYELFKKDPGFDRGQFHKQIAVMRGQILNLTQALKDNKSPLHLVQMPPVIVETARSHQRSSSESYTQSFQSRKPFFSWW
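PI4K2A activity was measured by ADP-Glo luminescence: enzyme (4 ug/mL stock) and phosphatidylinositol (1.2 mM stock) in Tris pH 7.5/MgCl2/EGTA/Triton X-100 buffer were reacted with ATP (300 microM stock) for one hour at ambient temperature.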
An asterisk follows results filed as active; [ ] = remark or other dose.

Results for CCc1ccc2c(c1)CCCN2C(=O)c1ccccc1C(=O)O ?
Akt phos inh: inactive; D3 ag: -50; D3 antag: -68*; RGS4 inhibitor: -13%; LDHA inh: 18; PI4K2A inh: 3

What do the screens show for `COc1cccc(=O)c2c(C)n(-c3cc(C)cc(C)c3)c(C)c12`?
Akt phos inh: inactive; D3 ag: 6; D3 antag: -65*; RGS4 inhibitor: -19%; LDHA inh: 0; PI4K2A inh: 0

Results for COc1cc(/C=N/NC(=O)C2COc3ccccc3O2)ccc1O (stereo not drawn) ?
Akt phos inh: inactive; D3 ag: -11; D3 antag: -56*; RGS4 inhibitor: 11%; LDHA inh: 1; PI4K2A inh: -6

What do the screens show for `COc1ccc(SC(C)C(=O)NCc2ccnc(N3CCOCC3)c2)cc1` (stereo not drawn)?
LDHA inh: 10

How did Cc1nc(-c2ccccn2)nc(SCC(=O)c2ccc(F)cc2)c1Cl do in these assays?
Akt phos inh: inactive; D3 ag: -1; D3 antag: 15; RGS4 inhibitor: 14%; LDHA inh: -17; PI4K2A inh: -5

Results for Cc1cc(C)c2nc(-c3ccccc3)c(C)c(C(=O)O)c2c1 ?
LDHA inh: 2

Results for CC(C)c1ccccc1NC(=O)CNCCOc1ccccc1F ?
Akt phos inh: inactive; D3 ag: 44*; D3 antag: inconclusive; RGS4 inhibitor: 13%; LDHA inh: -11; PI4K2A inh: 2

Results for C=CC[n+]1c(C)ccc2ccc(C)cc21 ?
LDHA inh: 3

How did O=C(Nc1ccc(CN2CCCC2)cc1)Nc1ccc2c(c1)OCCO2 do in these assays?
LDHA inh: 0

Results for COc1ccc(CCNC(=O)Cn2nc(-c3cccs3)c3ccccc3c2=O)cc1 ?
LDHA inh: 3

How did O=C(/C=C/c1ccc2ccccc2c1)c1ccccc1F do in these assays?
LDHA inh: -22

What do the screens show for `Cc1cccc(C)c1NC(=O)c1nc(S(=O)(=O)Cc2ccccc2F)ncc1Cl`?
LDHA inh: -7

How did CCCCCCCCCCC[N+](C)(C)CC/C=C1/c2ccccc2Sc2ccc(Cl)cc21 do in these assays?
Akt phos inh: inactive; D3 ag: -3; D3 antag: -124*; RGS4 inhibitor: -52%; LDHA inh: 2; PI4K2A inh: -1

What do the screens show for `CSc1nnnn1-c1cccc(NC(=O)c2ccccc2Br)c1`?
LDHA inh: -2

What do the screens show for `CC(C)c1ccc(NC2(C#N)C(=O)Nc3ccccc32)cc1` (stereo not drawn)?
D3 ag: -7; D3 antag: -53*; RGS4 inhibitor: 8%; LDHA inh: 6; PI4K2A inh: 12

What do the screens show for `O=C(NCC(c1cccs1)N1CCOCC1)c1cc(-c2ccc(F)cc2)nc2ccccc12` (stereo not drawn)?
Akt phos inh: inactive; D3 ag: -13; D3 antag: -69*; RGS4 inhibitor: -34%; LDHA inh: 1; PI4K2A inh: -1

What do the screens show for `COc1cc(C2c3c(-c4ccccc4)n[nH]c(=O)c3Nc3nnnn32)ccc1O` (stereo not drawn)?
LDHA inh: 8

How did Cc1ccc(N=Cc2cc(Br)cc(Cl)c2O)cc1 do in these assays?
Akt phos inh: inactive; D3 ag: -28; D3 antag: -65*; RGS4 inhibitor: -5%; LDHA inh: -1; PI4K2A inh: -10

What do the screens show for `O=C1[C@@H]2Cc3c([nH]c4ccccc34)C(c3cccc([N+](=O)[O-])c3)N2C(=O)CN1CCCO` (stereo partly drawn)?
Akt phos inh: inactive; D3 ag: -9; D3 antag: -58*; RGS4 inhibitor: 0%; LDHA inh: 1; PI4K2A inh: 1

How did Cc1ccc2cccc(OC(=O)c3ccc4c(c3)OCCO4)c2n1 do in these assays?
Akt phos inh: inactive; D3 ag: 2; D3 antag: -50*; RGS4 inhibitor: 10%; LDHA inh: 10; PI4K2A inh: -1

Results for C/C=C/c1ccc(OCCCCOc2ccccc2C(C)=O)c(OC)c1 ?
Akt phos inh: inactive; D3 ag: 22; D3 antag: 14; RGS4 inhibitor: 20%; LDHA inh: -8; PI4K2A inh: -4

How did O=C(COC(=O)c1ccccc1)NC1CCCC1 do in these assays?
Akt phos inh: inactive; D3 ag: 1; D3 antag: -4; RGS4 inhibitor: -6%[56.9 µM]; LDHA inh: -4; PI4K2A inh: 1

Results for CCc1nn(CC(=O)N2CCN(c3cccc(OC)c3)CC2)c(=O)c2cc3occc3n12 ?
D3 ag: -5; RGS4 inhibitor: 6%; LDHA inh: 2; PI4K2A inh: 7

How did Cc1ccc(C(=O)N2CCN(Cc3ccc4c(c3)OCO4)CC2)o1 do in these assays?
Akt phos inh: inactive; D3 ag: 2; D3 antag: -62*; RGS4 inhibitor: 21%; LDHA inh: -1; PI4K2A inh: -2

How did COCCn1c(=O)c2c(nc(-n3nc(C)c(C)c3C)n2Cc2ccc(F)cc2)n(C)c1=O do in these assays?
LDHA inh: -6

What do the screens show for `COc1ccc(C(NC(=O)C2CCN(CCOc3ccc(Cl)cc3Cl)CC2)c2ccccc2C)cn1` (stereo not drawn)?
Akt phos inh: inactive; D3 ag: -11; D3 antag: -77*; LDHA inh: 2; PI4K2A inh: -3

What do the screens show for `Cc1ccc(OCCOCCN2CCN(C)CC2)c([N+](=O)[O-])c1`?
Akt phos inh: inactive; D3 ag: -3; D3 antag: -16; RGS4 inhibitor: 6%; LDHA inh: -46*; PI4K2A inh: -4

What do the screens show for `Nc1nccnc1C(=O)Nc1cccc(C#Cc2cccs2)c1`?
LDHA inh: -4

How did O=C(O)CCSCC(=O)Nc1c(C(=O)C2CC2)oc2ccccc12 do in these assays?
Akt phos inh: -100%*; D3 ag: 2; D3 antag: 31; RGS4 inhibitor: 19%; LDHA inh: -6; PI4K2A inh: 9

How did O=C(NC1CCCCCC1)C(Cc1ccccc1)NS(=O)(=O)c1ccc(Br)s1 (stereo not drawn) do in these assays?
LDHA inh: -9

How did Cc1nc2nc(Cc3ccccc3)[nH]n2c(=O)c1Cc1ccccc1 do in these assays?
Akt phos inh: inactive; D3 ag: 1; D3 antag: -2; RGS4 inhibitor: -53%; LDHA inh: 1; PI4K2A inh: 6

Compound activity: PubChem, National Center for Advancing Translational Sciences (NCATS)
